The values below come from ChEMBL document CHEMBL4513216, “Probing the Open Global Health Chemical Diversity Library for Multistage-Active Starting Points for Next-Generation Antimalarials” (ACS Infect Dis, 2020).

The whole screen tested about 69,000 compounds, of which about 8,600 (12%) showed an effect of 50% or more. The entries come from a sample that favours strong results as a whole.

The experiment deals with Plasmodium berghei. Description: Screen against P. berghei liver stage (PbLuc), transformed with Luciferase, at 10uM. Format: functional, HepG2. The settings on record: tested at 10 uM.
For the compound `CN(C)Cc1cnc(C2CCN(C(=O)c3cccc(Cl)c3)C2)[nH]1` (stereo not given), the INHIBITION was 12.375%. Turning to `CNCC(=O)N1CCC(c2ccnc(Nc3ccc(C)cn3)n2)C1` (stereo not given), the INHIBITION was found to be 56.3%.

As to `Cc1cc(CN2CCC3(CC2)CC(Nc2ncccn2)CO3)nn1C` (stereo not given), the INHIBITION was found to be -0.813%. In the case of `COc1ccc(CNC2CCC(O)CC2)cc1OCCCC#N` (stereo not given) it was 17.8%; in that of `O=C(c1cocn1)N1CCC[C@]2(C[C@@H](Oc3ncccc3F)CO2)C1`, -26.5%. Under `CC(C)N(CC1CCCN(Cc2ccon2)C1)C(=O)OC(C)(C)C` (stereo not given) stands 39.9%; under `NCc1cc(NCC(c2ccccn2)N2CCOCC2)ncn1` (stereo not given), 60.1%.

On to `Cc1oncc1C(=O)N1C[C@H]2CCCC(N(C)Cc3cccs3)[C@H]2C1` (stereo not given in full), for which the INHIBITION turned out to be 21.6%. In the case of `COCc1ncn2c1CN(C(=O)c1cnc3ccccc3c1)CC2` it was 33.2%; in that of `CN1CCN(CC2(O)CCN(C(=O)CCc3ccccc3F)C2)CC1` (stereo not given), 16.705%; in that of `O=C(C1CCOCC1)N1C[C@@H]2OCCN(CCN3CCCC3)[C@@H]2C1`, 46.7%. In the case of `COCC1c2c(cnn2CC2CC2)CCN1Cc1ccsc1` (stereo not given) it was -37.9%; in that of `Cc1ccc(Oc2c(F)cccc2OC[C@@H](N)CC(C)C)cc1`, 79.6%. Under `CC(C)C[C@H](NC(=O)Cc1csc(-c2cccc(Cl)c2)n1)C(=O)O` stands 40.8%; under `Cc1ccccc1CCC(=O)N1CCCC(c2cc(C(N)=O)[nH]n2)C1` (stereo not given), 11.9%.

Turning to `CC1CCN(c2nc(O)cc(C3CC(=O)N(C4CCCCC4)C3)n2)CC1` (stereo not given), the INHIBITION was determined as 11.475%. In the case of `Cc1nn(-c2ccccc2)c(C)c1-c1ccnc(N2CCCNCC2)n1` it was 85.8%. Under `Cc1cnc(N2CCOC3(CCCN(CC(=O)N(C)C)C3)C2)nc1` (stereo not given) stands -29.8%; under `COc1ccc(C)cc1CN1CCn2cccc2C1C` (stereo not given), 84.2%. As for `COc1ccccc1N1CCN(C(=O)CCn2ccc(C)n2)CC1(C)C`, the INHIBITION is given as 8.48%. Take `Cc1cc(C(=O)NCc2cccnc2N(C)C)c(C)o1`: the INHIBITION turned out to be 26.3%.

Turning to `Cc1cc(NCCC(=O)NC(C)C)nc(-c2ccncc2)n1`, the INHIBITION came out at -2.43%. In the case of `OCCOCc1n[nH]c2c1CN(Cc1cccs1)C2`, the INHIBITION came out at 58.5%. In the case of `CC(C)(C(=O)N1CCC(CS(N)(=O)=O)CC1)c1ccccc1F` it was 17.9%.

As to `CN(C)C(=O)c1n[nH]c2c1CCN(Cc1nccs1)C2`, the INHIBITION is given as -53.6%. Under `O=C(c1cn(CC(=O)N2CCc3[nH]cnc3C2)c2ccccc12)C1CC1` stands 12.6%. Regarding `CCC1=NC(SCC(=O)c2ccc(Cl)cc2)c2cc(CC)sc2N1` (stereo not given), the INHIBITION was 30%. Under `Cc1cc(=O)n2ncnc2n1CC(O)c1ccccc1F` (stereo not given) stands 33%. Under `CCSc1ncc(CN2CCN(c3ncc(C)c(N)n3)CC2)cn1` stands -37.7%; under `CC(=O)c1ccc(C(=O)NCCCOC(C)c2ccccc2)s1` (stereo not given), 29.2%. `Cc1ccc2oc(SCC(=O)NC(C)(C)C)nc2n1`: the INHIBITION was found to be 49.1%. Turning to `COc1ccc(C(C)NCc2scnc2C)cc1Cn1cccn1` (stereo not given), the INHIBITION is given as 35.3%.

For `CCCOc1ccc2ccccc2c1CN1CC[C@@]2(O)CCNC[C@H]2C1`, the INHIBITION is 5.41%. Under `CCCOc1c(Cl)cc(C(=O)N2CCOC23CCN(C)CC3)cc1Cl` stands 55.4%.

With `C[C@@H]1CN(Cc2cc(C3CCCCC3)no2)CC[C@@]1(O)C1CC1`, the INHIBITION was 63.3%. In the case of `CC(=O)N1CCC2(CC1)c1ncc(-c3ccc(F)cc3)n1CCN2C` it was 39.4%; in that of `Cc1cc(C)c(CNC(=O)NCc2ccc(F)cc2)c(=O)[nH]1`, 27.6%. In the case of `Cn1cc(CNC2CC3(CCN(CC4CC4)CC3)c3ccccc32)cn1` (stereo not given) it was -40.4%; in that of `Cc1cnn(CC2CCCN2Cc2cc(C)no2)c1` (stereo not given), 22.265%. Under `Cc1cc(NC(=O)C2CCN(c3nnc(C)c(C)c3C#N)CC2)no1` stands 19.4%; under `COc1ccc(S(=O)(=O)NCCCc2ccc(N(C)C)cc2)cc1Cl`, 41.9%.

In the case of `COCCc1noc(CN2CCOC(CN(C)C)C2)n1` (stereo not given), the INHIBITION came out at 15.3%. Under `CC(=O)N1CCC2(C1)C(=O)N(CC1CC1)c1ccccc12` (stereo not given) stands -19.6%; under `Cc1cc(N2CCN(Cc3ccccc3)CC(O)C2)cc(C)n1` (stereo not given), 36.8%; under `COc1ccc(CC(=O)N2C[C@H]3CN(Cc4ccccn4)C[C@H]3C2)cc1`, 18.6%. Under `Cc1noc(C)c1CN1CCc2ncnc(-c3ccncc3)c2CC1` stands 90.1%. Regarding `CC(C)c1cccc(S(=O)(=O)NCCCN2CCC(O)CC2)c1`, the INHIBITION stood at 62.3%. Under `Cc1cccc(CC(=O)NC2CCN(C(=O)NC(C)(C)C)CC2)c1` stands -38.4%; under `Cn1ccc(C(=O)N2CCCC(Cc3cccc4ncccc34)C2)n1` (stereo not given), 75.1%. Under `O=C(Cc1ccccc1)N1CCOC(c2nc(-c3ncccn3)no2)C1` (stereo not given) stands -20.2%. Under `CC(=O)N1N=C(c2ccccc2)OC1C(=O)NCCN(C(C)C)C(C)C` (stereo not given) stands 30.3%; under `CCOc1ccc(Cl)c(C(=O)N2CCN(c3ncccn3)CC2)n1`, 1.78%; under `CC(=O)NCCNC(=O)NCc1ccc(-n2ccc(C(F)(F)F)n2)cc1`, -12.1%. For `OC(CNc1ncnc2c1CCNCC2)C(F)(F)F` (stereo not given), the INHIBITION was 13.6%. In the case of `COCc1noc(-c2cc(Cl)c3c(c2)OCO3)n1` it was -26.1%; in that of `Cc1nc(-c2noc3ccc(C(=O)NCCN(C)C)cc23)co1`, 8.31%; in that of `CC[C@@]1(O)CCN(CCCOc2ccc(C(N)=O)cc2)C[C@H]1O`, 50.5%. Under `O=C(c1cccnc1)N1Cc2[nH]nc(COCCO)c2C1` stands 40.8%; under `Cc1ccsc1C1CCCCCN1Cc1cn(C)nc1C` (stereo not given), 49%. Under `O=C(CCc1ccc(F)cc1)NCc1ccnc(NC2CC2)c1` stands 53.3%.

As to `Cc1ccc(CN2CC[C@H]3CO[C@H](CN(C)C)[C@H]3C2)o1`, the INHIBITION was 53.9%. Under `COc1ccc(C2CCCN2c2ccc(C#N)cn2)c(OC)c1` (stereo not given) stands 37.7%; under `Cc1nc(CN2CCN(C(=O)c3sccc3C)CC2)cs1`, -117%; under `Cn1ccnc1CN1C[C@@H]2OCCN(c3ncccn3)[C@@H]2C1`, 28.7%. In the case of `Cc1ncccc1Oc1cncc(C2CCCN2Cc2cncn2C)n1` (stereo not given) it was 32.8%; in that of `Cn1ccc(C2CCCCN2C(=O)c2cccc(-n3cccn3)c2)n1` (stereo not given), 56.1%.

`CN(C)CCNc1cc(-c2ccccc2C(N)=O)c2cc[nH]c2n1`: the INHIBITION is 15.8%.

With `Cc1nc(CN2CCCC(Cn3cncn3)C2)no1` (stereo not given), the INHIBITION is given as 34.7%. In the case of `O=S1(=O)c2cccnc2OC(Cc2ccccc2)CN1CC1CC1` (stereo not given) it was 24.5%. In the case of `CCN(Cc1cnn(C)c1)C[C@H]1CC[C@@H](Cc2ccc(OC)nc2)O1` it was -22.3%; in that of `O=C1N(c2cncnc2)CCC12CCCN(Cc1ccccn1)C2` (stereo not given), -11.5%. Under `CCCC(=O)N1CCN(Cc2cc(-c3ccncc3)nn2C)CC1` stands 8.72%.

For `c1ncn(CC2CN(Cc3nc(C4CC4)no3)CCO2)n1` (stereo not given), the INHIBITION is -7.31%. For `O=C(NCc1ccccn1)Nc1cc(C(F)(F)F)c[nH]c1=O`, the INHIBITION came to 57.2%. In the case of `Cn1ccnc1CN1CCN2C[C@H](OCc3ccccc3)C[C@H]2C1`, the INHIBITION is -25.2%. In the case of `CC(C)(C)CC(=O)NCC(=O)Nc1ccn(Cc2ccncc2)n1` it was -12.4%; in that of `Cc1ccc(OCC(=O)N2CCCC(n3nc(C)nc3C)C2)cc1` (stereo not given), 25.1%; in that of `O=C(c1ccc2sccc2c1)N1CCC(C(=O)O)(n2cccn2)CC1`, -16.6%.

Take `CCC(C(=O)NC1CCCCC1)n1ccc2ncccc2c1=O` (stereo not given): the INHIBITION was -4.12%. Under `Cc1ccc(C(=O)NCC(C)Cn2cccn2)c(=O)[nH]1` (stereo not given) stands 58.5%; under `CN(C)[C@H]1CN(C(=O)CCc2cccc(F)c2)C[C@@H]1C1CC1`, 30.9%.

As for `Cc1nn(C)c(C)c1CC(=O)N1CCc2nnc(N(C)C)cc2C1`, the INHIBITION came out at 42.65%. On to `O=S(=O)(c1cccnc1)N1CCN(CC(O)c2ccccc2)CC1` (stereo not given), for which the INHIBITION was determined as 83.4%. In the case of `CN1[C@H](CN2CCCC2)C[C@@H]2CN(C(=O)c3cccn3C)CC[C@@H]21` it was 14.1%. Under `C[C@@H]1CN(Cc2nc(C(N)=O)no2)CC[C@@]1(O)C1CC1` stands 6.26%; under `Cn1ccc(C(=O)N2CCCC(Cc3cnc4ccccc4c3)C2)n1` (stereo not given), -0.371%. Under `CC(C)Nc1nc2c(cc1C(=O)O)CCN(Cc1ccsc1)CC2` stands 21.4%; under `CC(C)Nc1cc(N2CCCC3(CN(C)C(=O)O3)C2)ncn1` (stereo not given), 17.4%.

`Cc1ccc(C(=O)N2CC[C@H]3[C@@H]2CCC(=O)N3c2cccnc2)o1`: the INHIBITION was 23.1%. In the case of `CN1CCCC(CCCc2cccnc2)(C(N)=O)C1` (stereo not given) it was 50.1%; in that of `Cc1ccc(Cl)cc1NC(=O)C1CSc2ncc(C)c(=O)n2C1` (stereo not given), -34.5%. In the case of `CCOC[C@@H]1CCC[C@@]12CN(Cc1cccnc1)CCO2` it was 48.6%. For `COc1cc(CC2CC(C(N)=O)=NO2)cc2c1OCO2` (stereo not given), the INHIBITION is 16.3%. In the case of `O=C(CC1COCCN1)N1CCCN(C2Cc3ccccc3C2)CC1` (stereo not given) it was -22.1%; in that of `CCCN(Cc1ccccc1O)C(=O)Nc1cnn(CCOC)c1`, 59.7%. Under `COCCN1C[C@@H](C)[C@@]2(COCCN(C(=O)c3cccc(C)n3)C2)C1` stands -10.5%; under `Cc1cnn(CC2CN(CC(=O)N(C)c3nccs3)CCO2)c1` (stereo not given), 11.8%; under `COCCN1CCCC1c1nccnc1Nc1nc(C)cs1` (stereo not given), 16.9%. Under `CC1CCCCN1CCNC(=O)c1scnc1Cl` (stereo not given) stands 0.411%; under `CCn1nc(CC(C)C)cc1C(=O)N1CC(c2ccncc2)C1`, 57.4%; under `CC(NC(=O)C1CCN(C(C)C)CC1)c1nncn1C1CCCC1` (stereo not given), 17.8%.

With `NC(=O)N1CCCN(C2CCCCc3ccccc32)CC1` (stereo not given), the INHIBITION came to 13.7%.

Regarding `COc1ccc(OC2CCN(Cc3ccn(C)c(=O)c3)CC2)cc1`, the INHIBITION is 45.7%. Under `COc1cc(CN2CCCCCC2c2cccs2)cc(OC)c1OC` (stereo not given) stands 29.3%; under `CN(CCNC(=O)Nc1nccs1)Cc1ccc(F)cc1`, 2.7%.
